Results filed as inconclusive are left out. The source made the active and inactive calls. Unless noted, calls follow the shape of the dose curve; as a rule, active = well fitted curve in the direction sought with a large enough effect; inconclusive = small, poorly fitted or top-dose-only effect, or another doubt; inactive = no such curve, though single readings can be large; an effect the other way counts as inactive or inconclusive.
What was measured:
[1] = Cytometric Cell-Based qHTS for Inhibitors of the mTORC1 Signaling Pathway in MEF (Tsc2-/-, p53-/-) Cells (AID 2660);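 also: Tsc2 and p53 null MEFs carrying empty vector with compound for 24 h; percent of cells above a phospho-rpS6 to PI ratio cutoff in each well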
In short: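 Readout: Alexa-488 phospho-rpS6 (Ser235/236) intensity divided by PI intensity, thresholded against 7.5 nM rapamycin wells and reported as % positive cells. PI cell count served as the viability measure. Compound exposure was 24 hrs at 37 degree Celsius.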

[2] = High Content Imaging Cell-Based qHTS for Inhibitors of the mTORC1 Signaling Pathway in MEF (Tsc2-/-, p53-/-) Cells (AID 2666); details: at 38.3 µM (top of the series);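 also: percent of cells scored positive for phospho-rpS6 Ser235/236 immunostaining by imaging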
In short: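 Cells were plated, dosed with compound after 24 hrs, and incubated another 24 hrs at 37 degree Celsius. Fixed cells were immunostained for phospho-rpS6 Ser235/236 and counterstained, and the normalized signal was scored as % active cells against rapamycin and DMSO controls.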

[3] = High Content Imaging Cell-Based qHTS for Inhibitors of the mTORC1 Signaling Pathway in MEF Cells (AID 2667);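 also: Tsc2-/- p53-/- MEFs stably re-expressing wild-type Tsc2 exposed 24 h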
In short: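 Immunofluorescence for rpS6 phosphorylation in MEFs of Tsc2-/-, p53-/- background rescued with WT Tsc2. Compound exposure lasted 24 hrs. Inhibition was scored against rapamycin-treated control wells.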

[4] = biological target: Ubiquitin carboxyl-terminal hydrolase 2 (Homo sapiens) (UniProt O75604); assay: qHTS Validation Assay for Inhibitors of Ubiquitin-specific Protease USP2a Using CHOP2 as the Reporter (AID 463106)
Chain of Ubiquitin carboxyl-terminal hydrolase 2 (Homo sapiens) (O75604 whole entry, looked up): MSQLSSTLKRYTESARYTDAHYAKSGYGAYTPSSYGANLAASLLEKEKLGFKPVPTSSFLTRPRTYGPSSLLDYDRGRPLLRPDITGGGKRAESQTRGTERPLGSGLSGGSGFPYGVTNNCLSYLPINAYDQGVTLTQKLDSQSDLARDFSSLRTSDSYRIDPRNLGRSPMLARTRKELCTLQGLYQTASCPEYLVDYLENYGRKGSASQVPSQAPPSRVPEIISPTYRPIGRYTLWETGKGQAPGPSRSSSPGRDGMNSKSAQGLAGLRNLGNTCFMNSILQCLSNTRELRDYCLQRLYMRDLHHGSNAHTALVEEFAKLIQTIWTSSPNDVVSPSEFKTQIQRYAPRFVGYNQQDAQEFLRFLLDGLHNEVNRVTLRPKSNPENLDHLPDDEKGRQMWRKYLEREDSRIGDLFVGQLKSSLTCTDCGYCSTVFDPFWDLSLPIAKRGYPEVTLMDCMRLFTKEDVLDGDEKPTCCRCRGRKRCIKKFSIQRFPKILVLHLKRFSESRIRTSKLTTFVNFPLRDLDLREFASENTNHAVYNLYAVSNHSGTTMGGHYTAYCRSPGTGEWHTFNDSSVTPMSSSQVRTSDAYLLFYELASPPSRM
In short: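 10nM USP2 core + cpd, 30min RT; add 25nM Ub-CHOP2/25nM substrate; 60min RT; FI 485/531nm. Buffer Tris pH 8.0, CaCl2, BME, CHAPS. Norm. to NEM = 100% inhibition; time-zero read flags fluorescent artifacts.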

[5] = biological target: DNA polymerase III PolC-type (Bacillus subtilis (strain 168)) (UniProt P13267); assay: qHTS Validation Assay for the Inhibitors of DNA Replication in Gram-Positive Bacteria (AID 485295);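 also: reconstituted holoenzyme with PolC plus beta clamp SSB and primase; PicoGreen fluorescence of double-stranded DNA made on primed circular M13 template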
Chain of DNA polymerase III PolC-type (Bacillus subtilis (strain 168)) (P13267 whole entry, looked up): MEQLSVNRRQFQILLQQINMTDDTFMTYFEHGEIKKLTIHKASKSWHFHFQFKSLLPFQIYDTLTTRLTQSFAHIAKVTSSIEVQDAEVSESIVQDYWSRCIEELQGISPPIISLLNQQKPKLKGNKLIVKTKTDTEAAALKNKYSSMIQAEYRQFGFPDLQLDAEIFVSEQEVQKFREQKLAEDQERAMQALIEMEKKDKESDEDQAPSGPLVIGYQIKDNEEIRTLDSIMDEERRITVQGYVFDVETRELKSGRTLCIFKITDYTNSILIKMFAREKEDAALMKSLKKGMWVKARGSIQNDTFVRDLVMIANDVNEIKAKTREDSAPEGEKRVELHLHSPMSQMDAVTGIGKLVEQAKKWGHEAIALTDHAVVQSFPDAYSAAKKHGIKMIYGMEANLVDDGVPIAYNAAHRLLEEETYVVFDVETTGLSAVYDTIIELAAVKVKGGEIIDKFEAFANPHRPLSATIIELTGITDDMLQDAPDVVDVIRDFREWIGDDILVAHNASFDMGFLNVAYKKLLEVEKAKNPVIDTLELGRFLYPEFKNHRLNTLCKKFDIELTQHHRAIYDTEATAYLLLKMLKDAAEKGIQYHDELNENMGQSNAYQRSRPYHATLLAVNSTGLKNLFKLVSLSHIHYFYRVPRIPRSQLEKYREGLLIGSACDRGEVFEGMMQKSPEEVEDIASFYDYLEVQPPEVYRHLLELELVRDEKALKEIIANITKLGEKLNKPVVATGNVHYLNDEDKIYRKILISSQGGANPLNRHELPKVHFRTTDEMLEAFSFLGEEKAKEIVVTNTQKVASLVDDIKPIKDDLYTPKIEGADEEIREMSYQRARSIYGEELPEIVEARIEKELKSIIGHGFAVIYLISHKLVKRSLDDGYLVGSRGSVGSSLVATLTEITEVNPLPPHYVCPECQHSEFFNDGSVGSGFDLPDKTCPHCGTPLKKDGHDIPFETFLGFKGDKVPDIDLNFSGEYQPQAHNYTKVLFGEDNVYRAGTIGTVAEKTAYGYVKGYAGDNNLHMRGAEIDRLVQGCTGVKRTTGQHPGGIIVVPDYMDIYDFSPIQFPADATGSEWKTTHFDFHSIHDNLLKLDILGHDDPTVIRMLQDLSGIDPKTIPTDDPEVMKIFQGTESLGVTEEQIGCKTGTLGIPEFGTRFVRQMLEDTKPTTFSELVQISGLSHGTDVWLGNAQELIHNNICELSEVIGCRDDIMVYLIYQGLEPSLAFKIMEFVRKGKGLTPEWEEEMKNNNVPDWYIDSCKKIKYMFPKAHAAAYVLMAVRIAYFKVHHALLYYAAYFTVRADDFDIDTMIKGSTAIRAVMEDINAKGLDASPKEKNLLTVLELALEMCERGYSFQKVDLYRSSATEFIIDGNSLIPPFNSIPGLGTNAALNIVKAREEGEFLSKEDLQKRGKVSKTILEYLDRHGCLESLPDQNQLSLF
In short: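 Inhibition of DNA synthesis by the reconstituted PolC holoenzyme, monitored through PicoGreen staining of dsDNA formed from ssM13Gori, dNTPs and NTPs, with compound preincubation and room-temperature reaction.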

[6] = biological target: Tumor susceptibility gene 101 protein (Homo sapiens) (UniProt Q99816); assay: qHTS Validation Assay for Iinhibitors of HIV-1 Budding by Blocking the Interaction of PTAP/TSG101 (AID 485342; calls by dose curve)
Chain of Tumor susceptibility gene 101 protein (Homo sapiens) (Q99816 whole entry, looked up, the tested form may be a part): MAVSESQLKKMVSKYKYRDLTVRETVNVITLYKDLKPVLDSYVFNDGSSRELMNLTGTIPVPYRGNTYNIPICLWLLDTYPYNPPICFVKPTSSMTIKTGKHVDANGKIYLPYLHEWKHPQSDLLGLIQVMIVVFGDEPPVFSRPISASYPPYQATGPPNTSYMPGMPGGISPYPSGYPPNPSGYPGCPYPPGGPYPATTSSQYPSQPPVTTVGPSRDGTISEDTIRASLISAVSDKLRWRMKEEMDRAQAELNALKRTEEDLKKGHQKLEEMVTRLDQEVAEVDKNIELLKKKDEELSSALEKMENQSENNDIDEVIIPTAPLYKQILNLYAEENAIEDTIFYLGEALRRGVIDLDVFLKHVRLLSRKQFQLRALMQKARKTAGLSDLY
In short: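 Compound wells held the Tsg101 binding domain (10 uM) and a FITC-conjugated PTAP peptide (50 nM) in buffer at pH 7.5 containing 0.15 M NaCl and 0.01% Tween 20; polarization was recorded after 20 min, r.t.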

[7] = biological target: Beta-2 adrenergic receptor (Homo sapiens) (UniProt P07550); assay: qHTS validation assay of beta-arrestin-biased ligands of beta2-adrenergic receptor (AID 485366)
Chain of Beta-2 adrenergic receptor (Homo sapiens) (P07550 whole entry, looked up): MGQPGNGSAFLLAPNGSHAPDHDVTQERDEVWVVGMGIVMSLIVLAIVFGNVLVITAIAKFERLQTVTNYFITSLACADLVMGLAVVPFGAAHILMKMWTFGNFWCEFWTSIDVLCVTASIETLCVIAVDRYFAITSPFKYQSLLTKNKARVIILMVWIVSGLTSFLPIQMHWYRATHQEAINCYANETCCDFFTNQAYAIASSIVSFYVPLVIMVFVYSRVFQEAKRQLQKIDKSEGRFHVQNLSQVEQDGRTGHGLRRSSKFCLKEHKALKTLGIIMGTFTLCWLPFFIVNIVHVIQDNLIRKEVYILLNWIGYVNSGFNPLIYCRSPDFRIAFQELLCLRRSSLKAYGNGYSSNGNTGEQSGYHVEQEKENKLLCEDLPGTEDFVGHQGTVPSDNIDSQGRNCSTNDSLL
In short: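 Tango cells (recombinant beta2-AR with recombinant beta-arrestin; recruitment releases tTA driving luciferase) were treated with compounds titrated up to 46 microM for 18 hr at 37 degrees C. Luminescence gave %Activity, and concentration-response curves were curve-classified.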

[8] = biological target: Flap endonuclease 1 (Homo sapiens) (UniProt P39748); assay: qHTS Validation Assay for the Inhibitors of Human Flap endonuclease 1 (FEN1) (AID 488816)
In short: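 Readings taken at 0 and 15 min after starting the reaction with 50 nM (final) substrate supplied the signal. Compounds had first sat with 10 nM FEN1 reagent for 15 min at room temperature. Values come from Hill-equation concentration-response fits.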

[9] = biological target: D(1A) dopamine receptor (Homo sapiens) (UniProt P21728); assay: HTS Assay for Allosteric Agonists of the Human D1 Dopamine Receptor: Primary Screen for Agonists (AID 488981)
Chain of D(1A) dopamine receptor (Homo sapiens) (P21728 whole entry, looked up): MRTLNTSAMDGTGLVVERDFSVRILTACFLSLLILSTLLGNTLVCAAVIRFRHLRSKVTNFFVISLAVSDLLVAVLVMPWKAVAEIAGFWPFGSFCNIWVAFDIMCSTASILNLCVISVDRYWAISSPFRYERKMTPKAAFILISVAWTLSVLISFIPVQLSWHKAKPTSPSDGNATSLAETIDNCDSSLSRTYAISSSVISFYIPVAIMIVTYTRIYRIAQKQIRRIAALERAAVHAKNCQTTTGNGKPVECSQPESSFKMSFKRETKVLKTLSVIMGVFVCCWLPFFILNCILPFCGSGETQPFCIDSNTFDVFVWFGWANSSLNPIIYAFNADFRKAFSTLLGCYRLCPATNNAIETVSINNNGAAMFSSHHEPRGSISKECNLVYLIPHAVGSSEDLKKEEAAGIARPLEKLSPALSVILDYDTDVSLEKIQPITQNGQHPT
In short: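 Calcium flux in an inducible, force-coupled HEK293 Trex D1 line (overnight at 30 C): agonist mode is the 180 s kinetic read after compound; potentiator mode is the following 180 s read after dopamine at EC20.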

[10] = Validation screen for small molecules that induce genotoxicity in human embryonic kidney (HEK293T) cells expressing luciferase-tagged ELG1 (AID 493106)
In short: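 Luminescence from an ELG1-luciferase fusion serves as the read-out, rising when genetic stress elevates ELG1 protein. HEK293T reporter cells (2,000 per well) received 23 nL compound, incubated 16 hr at 37 °C, then ONE-Glo for 30 min at room temperature.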

[11] = qHTS for Inhibitors of Cell Surface uPA Generation: Validation Assay (AID 493164)
In short: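 RAW 264.7 cells (4000/well) were plated overnight, then exposed for 18 h at 37 C, 5% CO2 to compounds in a 7-point 1:5 titration (2.45 nM–38.3 uM final). Intracellular ATP was read by ATP-Lite luminescence.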

[12] = biological target: Peptidyl-prolyl cis-trans isomerase NIMA-interacting 1 (Homo sapiens) (UniProt Q13526); assay: qHTS Validation Assay to Find Inhibitors of Pin1 (AID 504536; active = well fitted inhibition curve with a large enough effect in the polarisation, with a control signal flat, not every such curve was filed as active; the % refers to the polarisation)
In short: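 Fluorescence polarization competition: compounds (titration) displace HiFluor-488-labeled Pin1-1b peptide from Pin1 (0.3 uM final) in pH 7.5 HEPES buffer with DTT, 10 min at room temperature; %Activity normalized to no-enzyme wells, curves fitted.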

[13] = biological target: Phosphoglycerate kinase, glycosomal (Trypanosoma brucei brucei) (UniProt P07378); assay: qHTS Validation Assay to Find Inhibitors of Phosphoglycerate Kinase (AID 504547)
In short: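 Inhibition of the enzyme is judged by a Kinase-Glo Plus luminescent signal following a one-hour incubation at room temperature. Because 1,3-BPG is unstable, it is made in situ by GAPDH at 100nM final; no-PGK wells define the baseline.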

[14] = biological target: phosphoglycerate mutase (Leishmania major) (UniProt Q4Q090); assay: qHTS Validation Assay to Find Inhibitors of Phosphoglycerate Mutase (AID 504548)
Chain of phosphoglycerate mutase (Leishmania major) (Q4Q090 1-553): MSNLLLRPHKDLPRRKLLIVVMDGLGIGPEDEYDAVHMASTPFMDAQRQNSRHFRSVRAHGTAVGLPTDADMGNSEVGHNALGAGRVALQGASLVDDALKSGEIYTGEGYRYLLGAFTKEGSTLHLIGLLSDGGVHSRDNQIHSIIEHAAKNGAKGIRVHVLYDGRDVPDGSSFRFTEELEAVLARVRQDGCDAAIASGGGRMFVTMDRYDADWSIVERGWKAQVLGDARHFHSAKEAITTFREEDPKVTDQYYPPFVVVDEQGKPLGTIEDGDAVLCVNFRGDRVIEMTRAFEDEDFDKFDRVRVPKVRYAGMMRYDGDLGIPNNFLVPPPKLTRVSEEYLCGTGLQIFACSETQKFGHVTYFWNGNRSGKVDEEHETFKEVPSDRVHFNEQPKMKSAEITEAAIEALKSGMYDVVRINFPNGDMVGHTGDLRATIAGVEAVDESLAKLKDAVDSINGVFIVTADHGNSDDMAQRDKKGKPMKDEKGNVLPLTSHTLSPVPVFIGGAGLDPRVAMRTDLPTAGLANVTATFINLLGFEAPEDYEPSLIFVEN
In short: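 Lm PGAM 1.25nM final; 100 mM TEA pH 7.6, 5 mM MgCl2, 0.01% Tween-20; 45 min RT; Kinase-GloPlus, 10 min; end-point luminescence. Enzyme-free wells as negative controls.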

[15] = qHTS for Inhibitors of ATXN expression: Validation (AID 588378); also: nearly all actives have a fitted effect of over 75% in size
In short: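 After a 2 h attachment and 24 h compound incubation, HEK293-ATXN2-FFLuc wells are read for fluorescence at 405 nm excitation/525 nm emission as a viability measure, then for Bright-Glo luminescence reflecting ATXN2 expression.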

[16] = biological target: Glutaminase kidney isoform, mitochondrial (Homo sapiens) (UniProt O94925); assay: qHTS for Inhibitors of Glutaminase (GLS): LOPAC Validation (AID 624146);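 also: glutamate product detected by oxidase and peroxidase coupled Amplex red fluorescence gain; nearly all actives have a fitted effect of over 60% in size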
Chain of Glutaminase kidney isoform, mitochondrial (Homo sapiens) (O94925 whole entry, looked up, canonical isoform): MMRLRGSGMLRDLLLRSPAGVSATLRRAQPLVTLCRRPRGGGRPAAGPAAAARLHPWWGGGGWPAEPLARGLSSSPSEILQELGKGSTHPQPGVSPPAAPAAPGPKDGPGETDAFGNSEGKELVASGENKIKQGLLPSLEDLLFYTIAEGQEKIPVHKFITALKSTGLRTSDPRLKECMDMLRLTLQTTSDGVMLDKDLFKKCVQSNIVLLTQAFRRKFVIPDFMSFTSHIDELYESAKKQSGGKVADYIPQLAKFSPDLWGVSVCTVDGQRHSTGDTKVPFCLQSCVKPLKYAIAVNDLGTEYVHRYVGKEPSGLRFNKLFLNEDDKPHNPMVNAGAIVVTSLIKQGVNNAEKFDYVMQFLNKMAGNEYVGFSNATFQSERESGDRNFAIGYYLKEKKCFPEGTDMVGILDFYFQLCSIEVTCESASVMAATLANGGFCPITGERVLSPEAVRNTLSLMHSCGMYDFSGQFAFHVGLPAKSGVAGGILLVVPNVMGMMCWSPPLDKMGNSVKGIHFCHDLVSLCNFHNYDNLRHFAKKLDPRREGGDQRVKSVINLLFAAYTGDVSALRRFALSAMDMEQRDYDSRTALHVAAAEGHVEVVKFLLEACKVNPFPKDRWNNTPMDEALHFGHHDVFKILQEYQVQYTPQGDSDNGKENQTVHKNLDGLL
In short: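 Read-out is an Amplex red fluorescence increase coupled through glutamate oxidase and HRP, measured before and after 30 min room-temperature incubation. hKGA is in 45 mM KH2PO4 (pH 8.2) with 0.02% Tween-20; glutamine added as 1mM solution.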

[17] = qHTS of Trypanosoma Brucei Inhibitors: LOPAC Validation (AID 624147)
In short: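 Screened from lowest to highest concentration, compounds were pinned into TbPYK/substrate mixtures, and ADP (130 uM final) was added. Plates sat at room temperature for 45 min prior to Kinase-Glo Plus detection by luminescence.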

[18] = biological target: Glucagon-like peptide 1 receptor (Homo sapiens) (UniProt P43220); assay: qHTS of GLP-1 Receptor Agonists: LOPAC Validation (AID 624148);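 also: luminescence from a luciferase reporter switched on by cAMP; higher luminescence signal means agonism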
In short: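 Agonism scored as increased luciferase luminescence driven by cAMP in HEK293 clones carrying GLP-1R. Cells settled 12 hours, received compound for 4-6 hr at 37 deg C, 5% CO2, and were read after 12 min detection reagent at RT.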

[19] = qHTS of Nrf2 Activators: LOPAC Validation (AID 624149)
In short: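 Luminescence read-out of ARE-luciferase activation: AREc32_Fluc cells treated with compounds for 24 hr at 37 deg C, then lysed with Steady-Glo for 30 min at room temperature before reading.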

[20] = HTS Assay for Allosteric Antagonists of the Human D2 Dopamine Receptor: Hit Validation in HTRF (AID 624455);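 also: stable D1 dopamine receptor cell line scored for blocking the D1 response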
In short: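 First, antagonism was screened by calcium flux in a force-coupled, inducible Hek293 Trex D2 line challenged with EC80 dopamine. Hits then went into an HTRF assay in cells stably expressing D1, testing inhibition of the D1 response.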

[21] = biological target: Arylsulfatase A (Homo sapiens) (UniProt P15289); assay: qHTS screen for enhancers of Arylsulfatase A (ASA1): LOPAC Validation Assay (AID 720538); also: potency is read from the fitted curve at half-maximal effect
Chain of Arylsulfatase A (Homo sapiens) (P15289 whole entry, looked up): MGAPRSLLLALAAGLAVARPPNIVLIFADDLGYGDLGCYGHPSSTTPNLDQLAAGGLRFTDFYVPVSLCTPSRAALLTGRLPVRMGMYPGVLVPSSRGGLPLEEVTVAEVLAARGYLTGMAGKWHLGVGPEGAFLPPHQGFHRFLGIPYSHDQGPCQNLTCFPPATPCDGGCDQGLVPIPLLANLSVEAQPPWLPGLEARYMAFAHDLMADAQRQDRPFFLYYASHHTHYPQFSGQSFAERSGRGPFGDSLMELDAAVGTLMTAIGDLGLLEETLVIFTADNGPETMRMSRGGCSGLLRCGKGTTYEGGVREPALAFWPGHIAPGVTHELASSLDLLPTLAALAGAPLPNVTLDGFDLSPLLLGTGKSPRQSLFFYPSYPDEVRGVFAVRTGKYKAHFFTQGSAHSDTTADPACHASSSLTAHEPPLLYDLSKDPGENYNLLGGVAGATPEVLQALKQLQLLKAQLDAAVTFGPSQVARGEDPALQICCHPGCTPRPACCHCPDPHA
In short: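 Cell-based enhancement test: residual ASA activity in SV40-transformed I179S patient fibroblasts is measured by pNCS turnover (0.5mM final, 14h, room temperature) following 48h compound incubation; higher fluorescence indicates activation.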

[22] = qHTS for compounds that reverse cellular toxicity of Amyloid beta (A-beta) peptide in yeast: LOPAC Validation Assay (AID 720559)
In short: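 Here, A-beta-toxic yeast grow with test compounds at 30 C for 48 hr before optical density at 600 nm is recorded; data are normalized against DMSO and the FeCl3-clioquinol control.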

[23] = qHTS for Activators of Parkin Expression: LOPAC Validation Assay (NLuc Reporter) (AID 720572)
In short: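 Parkin promoter-driven FLuc/NLuc neuronal reporter cells; 24 h plating, 7-pt dose response, 24 h at 37 C/5% CO2; FLuc then NanoLuc reagent, 10 min each, luminescence; DMSO/positive control normalized.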

[24] = qHTS for Activators of Parkin Expression: LOPAC Validation Assay (FLuc Reporter) (AID 720573)
In short: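 Readout is FLuc luminescence from neuronal reporter cells (Parkin promoter, FLuc plus NLuc) after 24 h compound exposure in dose response. Values normalized to neutral DMSO and positive-control compounds.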

[25] = biological target: Hexokinase-4 (Homo sapiens) + Glucokinase regulatory protein (Homo sapiens) (UniProt P35557+Q14397); assay: qHTS assay for inhibitors of recombinant human GCK-GKRP interaction: Diaphorase-coupled assay (AID 743205)
In short: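 Signal derives from resorufin generated by diaphorase, linked to GCK turnover of glucose (5 mM) and ATP (0.4 mM). Enzyme complex was added after a 20-minute compound preincubation and monitored for 30 minutes.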

Measured: Potency

CCc1ccc(/C=C2/SC(=S)NC2=O)cc1
active: [21] 15.1 µM
inactive: all other assays above
